Screens deposited in PubChem by National Center for Advancing Translational Sciences (NCATS).
NPC1 promoter act = NPC1 promoter activation | Huh7 NPC1 promoter luciferase reporter, 24 h | Potency, µM (series often up to 9.22 µM), for the others: at the top dose activation, actives largely listed as activators | 320,000 tested, 2.4% active | AID 485313; also: % of control where 0% means no effect; nearly all actives have a fitted effect of over 60% in size
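Luciferase expression driven by the NPC1 promoter was measured in stably transfected Huh7 cells after a 24 h compound incubation, using a luciferase reagent and a luminescence read.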
ELG1 genotox = genotoxicity induction in ELG1-luciferase HEK293T cells; HEK293T ELG1-luciferase reporter, luminescence, 16 h; AID 504466; Potency, µM (titrated, usually from 46 µM), without a hit: at the highest dose activity change, positive = activation, usual class: activators; 330,000 tested, 1.3% active; also: % of control where 0% means no effect; nearly all actives have a fitted effect of over 60% in size
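HEK293T cells expressing luciferase-tagged ELG1 were treated with compound or DMSO for 16 hr at 37°C. Luciferase activity was then read after 30 min with ONE-Glo at room temperature; rising signal flags genetic stress.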
FLuc modulator = firefly luciferase modulation, counter-screen for miR-21 project; P08659; purified FLuc, Km substrates, luminescence inhibition; Potency, µM (top dose mostly 57.5 µM), without a hit: top-dose activity change, negative = inhibition, most hits filed as inhibitors; 360,000 tested, 6.9% active;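 also: plate controls were vehicle for no effect and reference inhibitor for full effect; nearly all actives have a fitted effect of over 55% in size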
Target sequence (P08659 whole entry, looked up): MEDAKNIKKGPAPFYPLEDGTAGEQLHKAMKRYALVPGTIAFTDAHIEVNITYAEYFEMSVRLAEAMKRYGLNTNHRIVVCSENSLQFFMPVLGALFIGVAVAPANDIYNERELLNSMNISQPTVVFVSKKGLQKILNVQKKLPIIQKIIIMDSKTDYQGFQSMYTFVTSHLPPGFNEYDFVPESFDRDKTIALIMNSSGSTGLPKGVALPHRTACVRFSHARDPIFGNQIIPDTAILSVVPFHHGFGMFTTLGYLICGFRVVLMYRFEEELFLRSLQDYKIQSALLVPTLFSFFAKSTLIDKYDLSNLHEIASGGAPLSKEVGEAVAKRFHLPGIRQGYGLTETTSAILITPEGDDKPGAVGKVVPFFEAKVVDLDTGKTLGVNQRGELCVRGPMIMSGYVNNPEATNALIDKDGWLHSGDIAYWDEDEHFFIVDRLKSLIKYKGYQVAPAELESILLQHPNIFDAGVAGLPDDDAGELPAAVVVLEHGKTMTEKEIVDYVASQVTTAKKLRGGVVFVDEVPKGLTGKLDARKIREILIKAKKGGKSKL
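Purified P. pyralis luciferase, 10 nM final, with Km-level 10 uM D-luciferin and 10 uM ATP in 50 mM Tris acetate pH 7.5, 10 mM Mg acetate, 0.01% Tween-20, 0.05% BSA; 6-point qHTS titration about 60 µM downward; luminescence read.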
Rab9 promoter act = activates the Rab9 promoter; Potency, µM (titrated, usually from 9.22 µM), without a hit: top-dose activation, negative = inhibition, actives largely listed as activators; 320,000 tested, 2.8% active; Huh7 Rab9 promoter-luciferase reporter, luminescence, 24 h; also: % of control where 0% means no effect; nearly all actives have a fitted effect of over 60% in size
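Cell-based reporter: Huh7 stable for Rab9 promoter-driven luciferase, plated in reduced-serum medium with 10% FBS at 1500 cells/well, compound-treated 24 h at 37 °C, luminescence read after 10 min reagent.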
SMN2 splice up = enhancers of SMN2 splice variant expression | Potency, µM (titrated, usually from 46.1 µM), for the others: at the top dose activity change, positive = activation, most hits filed as activators | 210,000 tested, 2.8% active | AID 1458 | HEK293 SMN2-luciferase splicing reporter, luminescence, 30-36 h; also: % of control where 0% means no effect; nearly all actives have a fitted effect of over 55% in size
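HEK293 cells carry an SMN2 […]–luciferase reporter in which exon 7 inclusion puts luciferase in frame. Cells were plated 10-12 h before compound addition, then incubated 30-36 h at 37C. ONE-Glo luminescence was read; sodium butyrate at 4.5 mM final served as control.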
ELG1 DNA repair = ELG1-dependent DNA repair inhibition; HEK293T ELG1-luciferase reporter, luminescence, 16 h; DNA damage induced by 5-fluorouridine; Potency, µM (top dose mostly 46.1 µM), inactives show top-dose activity change, negative = inhibition, most hits filed as inhibitors; 330,000 tested, 2.3% active; AID 504467; also: % is scaled to controls: 0 for no effect and ±100 for the full control effect; nearly all actives have a fitted effect of over 55% in size
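Quantitative HTS, concentration-response format. 2,000 cells/well co-treated with 5-fluorouridine and compound, 16 hr in 5% CO2 at 37 °C; ONE-Glo luminescence read after 30 min.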
The depositor's hits bear a star; ? = inconclusive; nt = no result shown; ! = not active in a repeat; [ ] = dose if it differs, or a comment. A selection: hits, their analogues and other compounds. The true share with any hit is near 9.3%. Calls follow the shape of the dose curve; as a rule, active = well fitted curve in the direction sought with a large enough effect; inconclusive = small, poorly fitted or top-dose-only effect, or another doubt; inactive = no such curve, though single readings can be large; an effect the other way counts as inactive or inconclusive. Potency is read from the fitted curve at half-maximal effect.

SMILES	NPC1 promoter act	ELG1 genotox	FLuc modulator	Rab9 promoter act	SMN2 splice up	ELG1 DNA repair
CC(c1ccco1)N(C(=O)c1ccccc1NS(=O)(=O)c1ccc(Cl)cc1)c1ccccn1 (centres undefined)	3%	-1%	-1%	1%	2%	-5%
Cc1ccc(S(=O)(=O)CCC(=O)OCc2nnc(-c3ccccc3)o2)cc1	nt	-1%	nt	nt	nt	21%
COc1ccc(Cc2nc(-c3cccc(C)c3)no2)cc1	?	?	13µM*	?	24%	?
Oc1cc2c(cc1O)C1c3ccc(O)c(O)c3OCC1(O)C2 (centres undefined)	1%	1%	8.5µM*	9%	-106%	-6%
CCOc1cccc(C(=O)Nc2ccc3oc(-c4cccnc4)nc3c2)c1	1%	-1%	?	1%	-5%	18µM*
O=C(/C=C/c1c[nH]c2ccccc12)c1ccccc1	3.2µM*	16µM*	5.4µM*	3.5µM*	10µM*	?
COc1ccc(NC(=O)COC(=O)c2cccn2C)cc1S(=O)(=O)N1CCCCC1	nt	0%	nt	nt	nt	?
CCOc1ccc(-c2cc(C(=O)N3CCN(c4cccc(C)c4)C(C)C3)c3ccccc3n2)cc1 (centres undefined)	nt	nt	2.4µM*	nt	nt	nt
CCOc1cc2sc(N3CCC(C(=O)NCCCN4CCCC4=O)CC3)nc2cc1Br	15%	-3%	15µM*	1%	nt	11%
COc1ccccc1NC(=O)C1CCCN1C(=O)NC1CCCCC1 (centres undefined)	-4%	0%	0%	-3%	nt	5%
CC(C)Cc1nc2oc3c(Cl)ncnc3c2c2c1CCCC2	-6%	10%	-3%	-5%	nt	6%
CSc1nc2nc(-c3ccccc3)cc(=O)n2[nH]1	19%	?	6.7µM*	1%	?	?
Cc1cc2n(n1)C(c1ccc3c(c1)OCO3)Nc1c(C)cccc1-2 (centres undefined)	-1%	-4%	-7%	-2%	4µM*	0%
COC(=O)N1CCC2(CCN(Cc3ccc(C#N)cc3)CC2)CC1	nt	nt	nt	nt	2%	nt
O=C(Nc1ccc2oc(-c3cccnc3)nc2c1)c1cccnc1	12%	3%	?	17%	-10%	0%
COc1cc(C)ccc1OCCOc1c(C)cccc1Cl	17%	14%	27µM*	?	-11%	?
COc1ccccc1N1CCN(C(=O)c2cc3c(=O)n(C)c4ccccc4c3s2)CC1	nt	nt	-17%	nt	-13%	nt
S=c1[nH]c2cc(-c3ccccc3)ccc2o1	5%	4%	21µM*	16%	nt	?
COc1ccc2nc(N3CCC(C)CC3)c(C#N)cc2c1	?	?	11µM*	4µM*	20µM*	?
Nc1nc(-c2cccs2)cs1	?	4%	?	28%	-13%[9.22 µM]	?
Fc1cccc(-c2cc3nc(-c4ccccc4)cc(N4CCC5(CC4)OCCO5)n3n2)c1	-5%	-8%	4%	-11%	-22%	23µM*
COc1ccc(/C=N/Nc2nc(Nc3ccccc3)nc(N3CCCC3)n2)cc1	5%	-14%	-10%	4%	-20%	?
O=[N+]([O-])c1ccc(N/N=C/c2cccc(O)c2)cc1	3%	?	24µM*	28%	nt	?
N/C(=N\OC(=O)c1ccccc1[N+](=O)[O-])c1cccnc1	16%	?	?	22%	24%	?
CC(NC(=O)c1ccccc1)c1nnc(SCC(=O)NC2CCCC2)n1C (centres undefined)	0%	-2%	1%	1%	nt	22%
SMILES	NPC1 promoter act	ELG1 genotox	FLuc modulator	Rab9 promoter act	SMN2 splice up	ELG1 DNA repair
Cc1cc(C)c2sc(NC(=O)c3ccc(N4C(=O)CCC4=O)cc3)nc2c1	-5%	12%	2.4µM*	3%	nt	-8%
COc1cccc(C(=O)Nc2nnc(C3CCCO3)s2)c1 (centres undefined)	2.8µM*	?	15µM*	2.2µM*	11µM*	?
O=C1CSC(c2cn(-c3ccccc3)nc2-c2ccccc2)N1Cc1ccco1 (centres undefined)	-2%	-7%	5%	28%	-13%	18µM*
CCOc1ccc(NC(=S)NCc2nc3ccccc3[nH]2)cc1	-2%	6%	-10%	-3%	11%	-7%
CCCc1cc(=O)oc2cc(C)cc(OC(C)C(=O)NCc3ccncc3)c12 (centres undefined)	2%	0%	-1%	-5%	nt	2%
CCOC(=O)C1CCN(C(=O)c2c(C)nn(-c3ccc(F)cc3)c2-n2cccc2)CC1	nt	nt	1%	nt	nt	nt
NC(=O)c1c(NC(=O)c2ccccc2)sc2c1CCc1ccccc1-2	4.5µM*	6.5µM*	2.1µM*	3.5µM*	?	?
O=C(Nc1cccnc1)c1cc(-c2ccco2)on1	0%	0%	6µM*	0%	-3%	-1%
CCc1nc(Nc2ccncc2)c2oc3ccccc3c2n1	-21%	-15%	1%	-19%	nt	?
CCOc1ccc2nc(N3CCC(C(=O)N4CCN(C(=O)c5ccco5)CC4)CC3)sc2c1	7%	1%	13µM*	20%	-46%	?
Nc1nc2ccc(OC(F)(F)F)cc2s1	10µM*!	16%	?	10µM*!	?	?
C[C@H](CO)N1C[C@H](C)[C@@H](CN(C)Cc2ccc(-c3ccccc3)cc2)Oc2c(NS(=O)(=O)c3cccs3)cccc2C1=O	nt	-6%	nt	nt	nt	-17%
Cc1cc(NC(=O)C(Cl)c2ccccc2)no1 (centres undefined)	-6%	0%	2%	11%	nt	-19%
C[n+]1ccccc1Nc1cc([N+](=O)[O-])ccc1N	-1%	-4%	-1%	0%	nt	-16%
COc1ccc(S(=O)(=O)N2CCc3ccccc32)cc1[N+](=O)[O-]	-1%	-7%	1%	-10%	nt	6.5µM*
CCCCSc1ncnc2c1c(-c1ccccc1)cn2-c1cccc(F)c1	nt	nt	-4%	nt	8%	nt
Cc1ccc(CS(=O)(=O)CCC(=O)NCc2ccccc2Cl)cc1	-2%	0%	0%	4%	nt	8%
Nn1c(SCC(=O)Nc2ccc3c(c2)OCCO3)nncc1=O	-1%	0%	21µM*	16%	nt	-7%
CCOC(=O)C(=O)N/N=C(/c1ccccc1)c1ccc(OC)cc1	-1%	0%	-3%	-2%	nt	-3%
CC(=O)Nc1ccc(C2=NN(c3ccccc3)C(c3ccccc3)C2)cc1 (centres undefined)	15%	11%	-13%	9%	nt	?
